High-throughput results as filed in PubChem.
Rv3671c protease – Rv3671c serine protease inhibitors, primary screen, biochemical, fluorescence polarization, M. tuberculosis H37Rv; 320,000 tested, 0.048% active; P9WHR9; AID 2606, 2010; inhibition, % at 5.96 µM; in the data active means inhibition above about 38%;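 further: extracellular domain of Rv3671c used as enzyme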
Target sequence (P9WHR9 whole entry, looked up, the tested form may be a part): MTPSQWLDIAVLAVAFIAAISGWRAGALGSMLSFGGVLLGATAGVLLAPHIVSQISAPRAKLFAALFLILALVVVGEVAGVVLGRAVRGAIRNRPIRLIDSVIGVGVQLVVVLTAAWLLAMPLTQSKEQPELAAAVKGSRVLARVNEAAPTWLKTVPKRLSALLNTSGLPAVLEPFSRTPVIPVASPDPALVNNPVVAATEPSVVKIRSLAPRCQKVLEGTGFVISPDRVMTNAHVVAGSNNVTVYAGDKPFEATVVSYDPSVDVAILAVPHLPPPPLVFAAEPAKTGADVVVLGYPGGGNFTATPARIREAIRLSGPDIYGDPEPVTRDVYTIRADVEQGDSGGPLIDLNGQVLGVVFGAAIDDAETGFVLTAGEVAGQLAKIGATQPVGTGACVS
FadD28 binding – inhibitors of FadD28 bisubstrate probe binding, primary screen, biochemical, fluorescence polarization, single point; inhibition, % at 12.5 µM; 360,000 tested, 0.22% active; AID 588549, 2011; in the data active means inhibition above about 8.5%, passing the limit was not always enough
FBA Mtb inh – Mtb FBA enzyme inhibitors, primary screen, biochemical, fluorescence, strain H37Rv; inhibition, % at 1 µM; 360,000 tested, 2.3% active; purified M. tuberculosis FBA, fluorescence read-out
Target sequence (P9WQA3 whole entry, looked up): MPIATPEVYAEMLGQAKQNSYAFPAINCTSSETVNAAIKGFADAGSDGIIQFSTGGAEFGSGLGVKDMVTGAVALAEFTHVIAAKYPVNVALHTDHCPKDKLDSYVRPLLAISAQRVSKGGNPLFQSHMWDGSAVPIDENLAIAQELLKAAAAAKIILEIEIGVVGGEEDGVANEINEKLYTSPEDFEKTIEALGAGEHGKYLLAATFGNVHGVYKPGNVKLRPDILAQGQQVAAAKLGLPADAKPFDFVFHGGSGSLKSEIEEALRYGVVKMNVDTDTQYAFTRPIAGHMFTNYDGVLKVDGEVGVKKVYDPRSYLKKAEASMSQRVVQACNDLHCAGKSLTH
Mtb UGM inh – M. tuberculosis UGM enzyme inhibitors, primary screen, biochemical, fluorescence polarization, single point; UDP-galactopyranose mutase (Mycobacterium tuberculosis (strain ATCC 25618 / H37Rv)), …; purified UGM, fluorescence polarization probe displacement; inhibition, % at 10 µM; 320,000 tested, 0.06% active; in the data active means inhibition above about 10%, passing the limit was not always enough
GDH-TPI counter-1 – GDH-TPI coupling enzyme inhibitors, primary screen, artefact control for M. tuberculosis FBA inhibitor project, biochemical, absorbance, full deck; GDH-TPI coupled enzyme counterscreen, NADH absorbance; inhibition, % at 4.8 µM; 360,000 tested, 1.2% active; AID 588335, 2011; in the data active means inhibition above about 30%
Mtb hypoxia rep – PubChem AID 1159583. M. tuberculosis hypoxia-regulated fluorescent reporter, fluorescence. fluorescence inhibition, % (no concentration beside the values). 300,000 tested, 0.1% active; in the data active means fluorescence inhibition mostly above about 23%, no sharp cut-off; inactive means mostly below about 17%
Mtb FBA inh conf – M. tuberculosis aldolase blockers, biochemical, fluorescence, strain H37Rv, confirmation | shares compounds with FBA Mtb inh | purified M. tuberculosis FBA, fluorescence read-out | inhibition, % at 1 µM | 5,600 tested, 78% active | AID 651616, 2012
GDH-TPI counter-2 – GDH-TPI coupling enzyme inhibitors, artefact control for M. tuberculosis FBA inhibitor project, biochemical, fluorescence, high throughput; 5,600 tested, 81% active; GDH-TPI coupled enzyme counterscreen; shares compounds with FBA Mtb inh; inhibition, % at 1 µM; in the data active means inhibition above about 10%
Large screens that a line does not name were inactive (follow-up assays come after a bar, where shown). Compounds with a hit are over-represented: about 3.5% of the library has one in this group of screens. Unless noted, no stated cut-off is given here; in the data, active means inhibition above about 27%; inactive means the rest.

Cc1ccc(-c2cc(C(=O)NN=Cc3ccccc3)n[nH]2)o1	none (no result: Rv3671c protease, FadD28 binding, FBA Mtb inh, Mtb UGM inh, GDH-TPI counter-1)
COC(=O)c1ccc(CON=Cc2ccc(OC)cc2)o1	none (no result: Rv3671c protease, FadD28 binding, FBA Mtb inh, Mtb UGM inh, GDH-TPI counter-1)
O=C(NN=Cc1cc2c(cc1Br)OCO2)c1c[nH]c2ccccc12	none (no result: Rv3671c protease, FadD28 binding, FBA Mtb inh, Mtb UGM inh, GDH-TPI counter-1)
CC#CCN1c2ccccc2[C@]23CC(C(=O)OC)N=C2NC(C(=O)OC)=C(C(=O)OC)C13 (some centres undefined)	none (no result: Rv3671c protease, FadD28 binding, FBA Mtb inh, Mtb UGM inh, GDH-TPI counter-1)
COc1ccc(OC)c2c1CC(C)(C)NC2=O	FBA Mtb inh 74 (no result: Mtb hypoxia rep) | Mtb FBA inh conf 33 | GDH-TPI counter-2 32
Cn1c(N)c(S(=O)(=O)c2ccc(Br)cc2)c2nc3ccccc3nc21	FBA Mtb inh 106.8 | Mtb FBA inh conf inactive | GDH-TPI counter-2 18.2
COc1cc(-c2nc3ccccn3c2N=Cc2cc(OC)c(O)cc2Cl)ccc1O	none (no result: Rv3671c protease, FadD28 binding, FBA Mtb inh, Mtb UGM inh, GDH-TPI counter-1)
CN(CC(Cc1ccccc1)N(CC(CC1CCCCC1)N(CCc1ccccc1)N=O)N=O)N=O (centres undefined)	none (no result: Rv3671c protease, FadD28 binding, FBA Mtb inh, Mtb UGM inh, GDH-TPI counter-1)
O=c1[nH]c2ccccc2nc1/C=C/c1ccc(F)cc1	none
CC1=C(C(=O)OC(C)C)C(c2cccnc2)C2=C(CCCC2=O)N1 (centres undefined)	FBA Mtb inh 36.4 | Mtb FBA inh conf inactive | GDH-TPI counter-2 inactive
[O-]/C(=C(\C(=S)Nc1cccc2ccccc12)[n+]1cccc(CO)c1)c1ccc(Cl)s1	FBA Mtb inh 31 (no result: Rv3671c protease, Mtb UGM inh) | Mtb FBA inh conf 151 | GDH-TPI counter-2 129
O=[N+]([O-])c1cccc(-c2ccc(C=NNC(=S)Nc3cccc(F)c3)o2)c1	none (no result: Rv3671c protease, FadD28 binding, FBA Mtb inh, Mtb UGM inh, GDH-TPI counter-1)
COc1ccc(C(=O)Nc2ccccc2C(=O)NN=Cc2ccncc2)cc1OC	none (no result: Rv3671c protease, FadD28 binding, FBA Mtb inh, Mtb UGM inh, GDH-TPI counter-1)
Cc1nc(NC(=O)c2cc3c(s2)CCCCC3)sc1C(=O)N(C)C	none
CCOC(=O)N1CCC(NC(=O)CCN2C(=O)C3C4C=CC(C4)C3C2=O)CC1 (centres undefined)	FBA Mtb inh 84.5 (no result: Mtb hypoxia rep) | Mtb FBA inh conf active | GDH-TPI counter-2 active
Nc1ccc(-c2cc(-c3ccc(N)cc3)nc(-c3ccccc3)n2)cc1	FBA Mtb inh 39.1 | Mtb FBA inh conf 53.6 | GDH-TPI counter-2 27.6
CCCCC(=O)Nc1c(-c2ccc(OC)c(OC)c2)c(=O)c2ccccc2n1C	none (no result: FadD28 binding)
O=C(CSc1nnc(-c2ccccn2)n1Cc1ccccc1)N1CCCC1	FBA Mtb inh 84.0 | Mtb FBA inh conf 101.3 | GDH-TPI counter-2 68.4
CN(C(=O)C1CCOC1)c1nnc(-c2ccccn2)s1 (centres undefined)	none (no result: Mtb hypoxia rep)
COc1ccc2c(c1)C1C(CO2)C(c2ccccc2)[C@]2(C)C(=O)NCC(=O)N12 (some centres undefined)	none (no result: Rv3671c protease, FadD28 binding, FBA Mtb inh, Mtb UGM inh, GDH-TPI counter-1)
O=C(NN=CC=NNC(=O)c1ccco1)c1ccco1	none (no result: Rv3671c protease, FadD28 binding, FBA Mtb inh, Mtb UGM inh, GDH-TPI counter-1)
CCC(=O)N1CCN(CCN=CC2=C(O)CC(c3ccc(OC)cc3)CC2=O)CC1 (centres undefined)	FBA Mtb inh 58.9 | Mtb FBA inh conf 88.0 | GDH-TPI counter-2 82.1
CNC(=O)/C(C#N)=C/c1c(N2CCCCCC2)nc2ccccn2c1=O	FBA Mtb inh 64.5 | Mtb FBA inh conf inactive | GDH-TPI counter-2 inactive
CNC(=O)/C(C#N)=C/c1c(N2CCN(c3ccccc3)CC2)nc2c(C)cccn2c1=O	FBA Mtb inh 36.6 | Mtb FBA inh conf inactive | GDH-TPI counter-2 inactive
N#Cc1cc2ccccc2nc1N	FBA Mtb inh 75.0 | Mtb FBA inh conf 65.2 | GDH-TPI counter-2 48.5
CC(=NNC(=O)CN1CCN(Cc2ccccc2Cl)CC1)c1ccco1	none (no result: Rv3671c protease, FadD28 binding, FBA Mtb inh, Mtb UGM inh, GDH-TPI counter-1)
CN(C(=O)C1CCOC1)c1nnc(-c2ccncc2)s1 (centres undefined)	none
Cc1ccc(/C=C\c2nccc3c2[nH]c2ccccc23)cc1	FBA Mtb inh 86 | Mtb FBA inh conf 174 | GDH-TPI counter-2 135
Nc1ccccc1-c1nc2ccccc2s1	FBA Mtb inh 51.2 | Mtb FBA inh conf 196.8 | GDH-TPI counter-2 146.8
CN(C)C=Nc1ccc2nc3c(cc2c1)[nH]c1ccccc13	FBA Mtb inh 51.1 | Mtb FBA inh conf 172.3 | GDH-TPI counter-2 143.7
O=C(NN=Cc1ccc2ncccc2c1)c1cc(-c2cccs2)nc2ccccc12	none (no result: Rv3671c protease, FadD28 binding, FBA Mtb inh, Mtb UGM inh, GDH-TPI counter-1)
CCC(=O)c1c[nH]c(C(=O)NCc2cccc(C(F)(F)F)c2)c1	FBA Mtb inh 79 | Mtb FBA inh conf active | GDH-TPI counter-2 active
CSc1scc2c1-c1nc(SCC(=O)C(C)(C)C)ncc1CC2	FBA Mtb inh 29.5 | Mtb FBA inh conf 67.0 | GDH-TPI counter-2 48.4
CCc1cc(=O)oc2cc(C)cc(OCC(=O)C(C)(C)C)c12	FBA Mtb inh 65.3 | Mtb FBA inh conf 126.2 | GDH-TPI counter-2 105.5
COC(=O)c1ccc(OC)c(OC2CCCC2)c1	none
CN1CCc2c(C#N)c(N3CCCCC3)nc(NCc3ccccc3)c2C1	none
Cc1ccc(Cn2cccc(-c3nc4ccccc4s3)c2=O)cc1	FBA Mtb inh 54.5 | Mtb FBA inh conf 114.6 | GDH-TPI counter-2 107.0
COc1ccccc1C=NNC(=O)c1cccc(NC(=O)c2ccccc2C)c1	none (no result: Rv3671c protease, FadD28 binding, FBA Mtb inh, Mtb UGM inh, GDH-TPI counter-1)
CC(=O)Nc1nc2ccc(S(=O)(=O)N3CCCC3)cc2s1	none
CCCCCC(=O)Nc1c(-c2ccc(OC)cc2)c(=O)c2ccccc2n1C	FBA Mtb inh 28 | Mtb FBA inh conf 128 | GDH-TPI counter-2 104
CCOC(=O)N1CCN(C(=O)c2ccc3c(c2)N(Cc2ccc(F)cc2)CCS3)CC1	none
CN(C(=O)C1CCCO1)c1nnc(-c2ccncc2)s1 (centres undefined)	FBA Mtb inh 63 | Mtb FBA inh conf 104 | GDH-TPI counter-2 89
COc1ccc(/C(O)=C\C(=O)C(=O)Nc2c(C)n(C)n(-c3ccccc3)c2=O)cc1	none (no result: Rv3671c protease, FadD28 binding, FBA Mtb inh, Mtb UGM inh, GDH-TPI counter-1)
CC(C)NCC(O)Cn1c2c(c3ccccc31)CCc1c-2cnn1-c1ccccc1 (centres undefined)	FBA Mtb inh 33 (no result: Mtb hypoxia rep) | Mtb FBA inh conf inactive | GDH-TPI counter-2 inactive
c1ccc2c(-c3cnc4cccnn34)cncc2c1	FBA Mtb inh 40 (no result: Rv3671c protease, Mtb UGM inh, Mtb hypoxia rep) | Mtb FBA inh conf 188 | GDH-TPI counter-2 106
CCCc1c(C(=O)NN=Cc2ccccc2C(F)(F)F)nnn1-c1nonc1N	none (no result: Rv3671c protease, FadD28 binding, FBA Mtb inh, Mtb UGM inh, GDH-TPI counter-1)
